# According to the supplement of paper PMC11732987, “Enantioselective OTUD7B fragment discovery through chemoproteomics screening and high-throughput optimisation” (Communications Chemistry, 2025):
# Unmarked numbers belong to inactive results.
# Experiments:
# Assay in all cases: log2 ratio of Biotin-Ahx-Ub-VS probe labelling (fragment/DMSO); higher = less target engagement (more negative = stronger competition), active = hit call of the paper (q ≤ 0.05, log2 ratio ≤ -1)
# Settings in all cases: compound concentration: 200 uM; treatment time: 3 h
# [1] = target: USP16 (UniProt Q9Y5T5)
# Method in brief: (§1)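 Labelled DUBs were enriched with NeutrAvidin, digested with LysC and trypsin, and run by diaPASEF LC-MS/MS. The labelling used Biotin-Ahx-Ub-VS at 0.5 µM final for 1 h on HEK293T lysate (495 µg per sample) previously treated in triplicate with fragment at 200 µM or vehicle for 3 h. Values are average log2 fragment/vehicle ratios by unpaired t-test on global-median-normalised Spectronaut quantities of proteins with ≥2 unique peptides.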
# [2] = target: T1, USP19 (UniProt O94966)
# T1 sequence (whole entry): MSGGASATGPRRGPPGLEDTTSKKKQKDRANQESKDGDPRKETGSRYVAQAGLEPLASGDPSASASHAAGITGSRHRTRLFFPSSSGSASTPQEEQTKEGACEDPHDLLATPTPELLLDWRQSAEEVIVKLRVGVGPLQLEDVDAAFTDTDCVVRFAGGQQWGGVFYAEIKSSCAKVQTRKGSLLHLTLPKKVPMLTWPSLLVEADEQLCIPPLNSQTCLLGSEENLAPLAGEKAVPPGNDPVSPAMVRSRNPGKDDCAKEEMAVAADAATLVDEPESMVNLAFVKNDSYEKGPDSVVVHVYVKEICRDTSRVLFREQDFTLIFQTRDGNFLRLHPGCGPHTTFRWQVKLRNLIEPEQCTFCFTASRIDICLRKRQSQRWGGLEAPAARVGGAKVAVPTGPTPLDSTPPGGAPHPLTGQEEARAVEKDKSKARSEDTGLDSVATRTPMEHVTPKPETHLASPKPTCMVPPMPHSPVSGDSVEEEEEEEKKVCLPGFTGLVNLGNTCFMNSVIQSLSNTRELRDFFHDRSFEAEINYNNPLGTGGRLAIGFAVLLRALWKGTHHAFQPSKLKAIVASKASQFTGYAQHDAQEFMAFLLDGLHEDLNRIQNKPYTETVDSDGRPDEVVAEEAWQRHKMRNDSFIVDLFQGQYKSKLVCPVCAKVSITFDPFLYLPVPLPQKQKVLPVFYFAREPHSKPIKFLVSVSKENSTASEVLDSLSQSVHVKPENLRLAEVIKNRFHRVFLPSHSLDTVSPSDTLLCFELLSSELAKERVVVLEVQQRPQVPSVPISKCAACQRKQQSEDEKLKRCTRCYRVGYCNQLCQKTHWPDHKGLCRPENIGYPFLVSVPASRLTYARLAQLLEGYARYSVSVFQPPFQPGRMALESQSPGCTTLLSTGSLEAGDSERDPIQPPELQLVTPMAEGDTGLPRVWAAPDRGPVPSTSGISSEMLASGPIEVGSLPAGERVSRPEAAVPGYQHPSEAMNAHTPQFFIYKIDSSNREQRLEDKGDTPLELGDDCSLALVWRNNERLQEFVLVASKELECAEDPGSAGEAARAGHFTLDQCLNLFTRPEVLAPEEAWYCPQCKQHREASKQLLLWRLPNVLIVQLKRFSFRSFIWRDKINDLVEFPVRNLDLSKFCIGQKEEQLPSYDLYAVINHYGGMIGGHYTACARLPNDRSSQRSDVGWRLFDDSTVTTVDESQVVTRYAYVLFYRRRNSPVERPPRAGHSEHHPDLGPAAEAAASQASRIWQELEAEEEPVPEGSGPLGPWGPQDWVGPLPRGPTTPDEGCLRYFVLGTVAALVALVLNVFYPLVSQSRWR
# Method in brief: as §1
# [3] = target: USP24 (UniProt Q9UPU5)
# Method in brief: as §1
# [4] = target: T2, USP25 (UniProt Q9UHP3)
# T2 sequence (whole entry): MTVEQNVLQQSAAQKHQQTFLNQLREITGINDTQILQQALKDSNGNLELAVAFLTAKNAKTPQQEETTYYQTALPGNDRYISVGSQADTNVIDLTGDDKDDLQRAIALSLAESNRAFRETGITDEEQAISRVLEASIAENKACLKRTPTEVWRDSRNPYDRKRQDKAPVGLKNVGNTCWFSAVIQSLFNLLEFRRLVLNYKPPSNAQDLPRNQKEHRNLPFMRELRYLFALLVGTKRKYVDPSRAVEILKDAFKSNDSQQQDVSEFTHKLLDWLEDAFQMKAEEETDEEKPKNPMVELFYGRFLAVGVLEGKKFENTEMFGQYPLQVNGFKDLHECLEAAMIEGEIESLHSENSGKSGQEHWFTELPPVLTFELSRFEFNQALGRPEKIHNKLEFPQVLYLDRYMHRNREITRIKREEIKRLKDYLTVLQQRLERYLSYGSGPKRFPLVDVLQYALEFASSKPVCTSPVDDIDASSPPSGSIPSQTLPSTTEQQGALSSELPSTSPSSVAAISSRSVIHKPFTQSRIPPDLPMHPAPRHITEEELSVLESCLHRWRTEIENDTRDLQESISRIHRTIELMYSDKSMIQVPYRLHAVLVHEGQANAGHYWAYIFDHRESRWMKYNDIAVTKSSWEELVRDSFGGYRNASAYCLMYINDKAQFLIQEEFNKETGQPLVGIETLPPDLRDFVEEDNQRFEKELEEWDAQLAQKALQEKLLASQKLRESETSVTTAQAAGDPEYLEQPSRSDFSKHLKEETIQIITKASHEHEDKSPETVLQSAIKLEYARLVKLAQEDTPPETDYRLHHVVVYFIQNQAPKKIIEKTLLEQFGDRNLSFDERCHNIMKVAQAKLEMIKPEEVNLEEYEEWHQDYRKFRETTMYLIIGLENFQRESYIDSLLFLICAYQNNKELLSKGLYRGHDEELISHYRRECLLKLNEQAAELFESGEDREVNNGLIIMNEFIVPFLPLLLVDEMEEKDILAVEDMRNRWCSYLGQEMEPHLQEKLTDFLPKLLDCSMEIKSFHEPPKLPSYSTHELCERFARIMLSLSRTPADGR
# Method in brief: as §1
# [5] = target: T3, USP28 (UniProt Q96RU2)
# T3 sequence (whole entry): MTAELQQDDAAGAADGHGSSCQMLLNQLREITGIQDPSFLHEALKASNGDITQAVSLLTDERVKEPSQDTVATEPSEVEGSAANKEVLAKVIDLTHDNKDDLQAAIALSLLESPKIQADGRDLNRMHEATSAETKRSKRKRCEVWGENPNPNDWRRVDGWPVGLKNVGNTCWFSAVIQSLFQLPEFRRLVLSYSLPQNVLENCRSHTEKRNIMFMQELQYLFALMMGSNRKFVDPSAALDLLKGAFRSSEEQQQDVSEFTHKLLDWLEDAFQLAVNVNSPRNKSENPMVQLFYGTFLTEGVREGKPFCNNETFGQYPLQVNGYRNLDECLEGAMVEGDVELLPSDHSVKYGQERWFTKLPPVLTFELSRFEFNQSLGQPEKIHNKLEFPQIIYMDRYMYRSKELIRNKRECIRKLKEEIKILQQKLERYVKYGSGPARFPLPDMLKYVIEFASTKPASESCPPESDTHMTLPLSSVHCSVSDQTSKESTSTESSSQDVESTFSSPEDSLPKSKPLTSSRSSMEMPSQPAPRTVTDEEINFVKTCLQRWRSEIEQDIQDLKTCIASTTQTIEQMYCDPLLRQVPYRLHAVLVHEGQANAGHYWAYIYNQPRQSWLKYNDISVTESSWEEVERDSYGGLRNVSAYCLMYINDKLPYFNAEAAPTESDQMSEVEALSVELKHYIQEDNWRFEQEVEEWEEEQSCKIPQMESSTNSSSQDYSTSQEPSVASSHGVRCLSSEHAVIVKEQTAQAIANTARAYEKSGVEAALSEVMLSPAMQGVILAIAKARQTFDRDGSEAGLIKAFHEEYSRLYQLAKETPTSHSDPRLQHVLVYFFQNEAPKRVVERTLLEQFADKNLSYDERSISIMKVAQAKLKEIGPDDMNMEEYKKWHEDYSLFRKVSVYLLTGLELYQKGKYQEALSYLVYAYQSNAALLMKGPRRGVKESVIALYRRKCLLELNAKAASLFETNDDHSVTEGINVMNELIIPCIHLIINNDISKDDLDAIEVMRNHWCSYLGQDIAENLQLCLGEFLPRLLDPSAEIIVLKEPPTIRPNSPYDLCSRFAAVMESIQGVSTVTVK
# Method in brief: as §1
# USP24, sequence (Q9UPU5 whole entry): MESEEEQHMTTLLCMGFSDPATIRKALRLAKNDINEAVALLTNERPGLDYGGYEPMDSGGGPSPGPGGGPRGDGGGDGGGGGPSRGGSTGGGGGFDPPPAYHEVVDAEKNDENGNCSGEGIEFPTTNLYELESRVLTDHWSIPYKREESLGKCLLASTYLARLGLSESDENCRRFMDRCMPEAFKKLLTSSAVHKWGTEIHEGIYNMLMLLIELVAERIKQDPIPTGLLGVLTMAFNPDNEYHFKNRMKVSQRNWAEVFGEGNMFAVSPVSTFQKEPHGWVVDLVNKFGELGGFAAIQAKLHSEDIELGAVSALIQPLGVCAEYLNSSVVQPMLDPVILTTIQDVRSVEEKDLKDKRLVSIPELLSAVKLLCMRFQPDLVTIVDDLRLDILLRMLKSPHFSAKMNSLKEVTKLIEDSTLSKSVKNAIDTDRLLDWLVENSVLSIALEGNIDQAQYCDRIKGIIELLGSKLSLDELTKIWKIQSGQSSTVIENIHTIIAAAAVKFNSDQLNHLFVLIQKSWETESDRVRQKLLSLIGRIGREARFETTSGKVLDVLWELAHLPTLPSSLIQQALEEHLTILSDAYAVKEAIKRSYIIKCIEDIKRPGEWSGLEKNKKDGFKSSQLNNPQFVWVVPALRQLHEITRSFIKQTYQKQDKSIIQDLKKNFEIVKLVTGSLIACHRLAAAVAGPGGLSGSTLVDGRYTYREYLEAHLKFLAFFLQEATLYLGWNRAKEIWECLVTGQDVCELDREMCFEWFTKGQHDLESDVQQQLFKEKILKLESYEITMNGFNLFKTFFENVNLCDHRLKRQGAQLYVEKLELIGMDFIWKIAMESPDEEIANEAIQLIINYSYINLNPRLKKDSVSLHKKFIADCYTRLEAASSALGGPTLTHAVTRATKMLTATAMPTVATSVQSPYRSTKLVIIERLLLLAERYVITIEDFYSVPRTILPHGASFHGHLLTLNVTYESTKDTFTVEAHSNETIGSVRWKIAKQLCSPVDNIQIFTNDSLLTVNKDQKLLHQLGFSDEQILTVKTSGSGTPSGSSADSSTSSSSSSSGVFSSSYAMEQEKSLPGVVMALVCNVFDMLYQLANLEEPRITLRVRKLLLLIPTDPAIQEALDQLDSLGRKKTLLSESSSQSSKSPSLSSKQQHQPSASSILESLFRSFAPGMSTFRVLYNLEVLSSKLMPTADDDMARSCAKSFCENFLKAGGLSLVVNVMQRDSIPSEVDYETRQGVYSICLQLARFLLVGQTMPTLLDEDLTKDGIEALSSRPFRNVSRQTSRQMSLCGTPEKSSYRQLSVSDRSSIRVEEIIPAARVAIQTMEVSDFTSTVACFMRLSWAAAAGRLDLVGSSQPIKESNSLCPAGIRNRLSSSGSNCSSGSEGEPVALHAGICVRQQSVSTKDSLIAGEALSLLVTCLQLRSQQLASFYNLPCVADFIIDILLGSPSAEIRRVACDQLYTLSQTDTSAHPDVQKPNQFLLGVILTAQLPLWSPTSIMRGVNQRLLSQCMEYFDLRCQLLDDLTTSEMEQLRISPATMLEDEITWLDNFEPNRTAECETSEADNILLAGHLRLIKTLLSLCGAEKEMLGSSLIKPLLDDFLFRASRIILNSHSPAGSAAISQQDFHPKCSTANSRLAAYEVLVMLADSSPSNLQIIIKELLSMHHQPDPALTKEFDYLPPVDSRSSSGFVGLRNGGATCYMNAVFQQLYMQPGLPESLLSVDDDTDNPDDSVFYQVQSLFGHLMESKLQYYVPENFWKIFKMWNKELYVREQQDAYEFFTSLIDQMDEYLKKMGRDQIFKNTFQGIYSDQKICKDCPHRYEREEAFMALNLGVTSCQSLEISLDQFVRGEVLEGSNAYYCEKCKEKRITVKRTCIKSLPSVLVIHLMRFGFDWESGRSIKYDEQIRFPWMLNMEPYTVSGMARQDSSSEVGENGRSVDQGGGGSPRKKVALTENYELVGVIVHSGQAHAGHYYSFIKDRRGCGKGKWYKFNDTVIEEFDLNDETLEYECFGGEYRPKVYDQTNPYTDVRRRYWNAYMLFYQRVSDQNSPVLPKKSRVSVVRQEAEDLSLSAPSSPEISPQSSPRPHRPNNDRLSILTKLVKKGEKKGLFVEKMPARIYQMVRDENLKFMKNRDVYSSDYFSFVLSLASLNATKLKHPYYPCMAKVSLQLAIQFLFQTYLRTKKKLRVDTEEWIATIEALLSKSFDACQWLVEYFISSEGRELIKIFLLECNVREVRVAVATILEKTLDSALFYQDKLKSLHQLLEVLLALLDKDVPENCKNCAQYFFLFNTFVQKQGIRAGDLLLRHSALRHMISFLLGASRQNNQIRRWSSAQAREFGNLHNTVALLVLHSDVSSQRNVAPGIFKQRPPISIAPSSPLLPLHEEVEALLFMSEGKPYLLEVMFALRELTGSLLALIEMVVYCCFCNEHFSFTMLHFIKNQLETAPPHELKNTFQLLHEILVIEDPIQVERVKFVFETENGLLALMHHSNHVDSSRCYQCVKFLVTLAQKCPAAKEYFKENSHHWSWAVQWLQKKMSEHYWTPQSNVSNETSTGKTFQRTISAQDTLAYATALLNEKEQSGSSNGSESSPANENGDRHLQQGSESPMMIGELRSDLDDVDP
# USP16, sequence (Q9Y5T5 whole entry, looked up, the tested form may be a part): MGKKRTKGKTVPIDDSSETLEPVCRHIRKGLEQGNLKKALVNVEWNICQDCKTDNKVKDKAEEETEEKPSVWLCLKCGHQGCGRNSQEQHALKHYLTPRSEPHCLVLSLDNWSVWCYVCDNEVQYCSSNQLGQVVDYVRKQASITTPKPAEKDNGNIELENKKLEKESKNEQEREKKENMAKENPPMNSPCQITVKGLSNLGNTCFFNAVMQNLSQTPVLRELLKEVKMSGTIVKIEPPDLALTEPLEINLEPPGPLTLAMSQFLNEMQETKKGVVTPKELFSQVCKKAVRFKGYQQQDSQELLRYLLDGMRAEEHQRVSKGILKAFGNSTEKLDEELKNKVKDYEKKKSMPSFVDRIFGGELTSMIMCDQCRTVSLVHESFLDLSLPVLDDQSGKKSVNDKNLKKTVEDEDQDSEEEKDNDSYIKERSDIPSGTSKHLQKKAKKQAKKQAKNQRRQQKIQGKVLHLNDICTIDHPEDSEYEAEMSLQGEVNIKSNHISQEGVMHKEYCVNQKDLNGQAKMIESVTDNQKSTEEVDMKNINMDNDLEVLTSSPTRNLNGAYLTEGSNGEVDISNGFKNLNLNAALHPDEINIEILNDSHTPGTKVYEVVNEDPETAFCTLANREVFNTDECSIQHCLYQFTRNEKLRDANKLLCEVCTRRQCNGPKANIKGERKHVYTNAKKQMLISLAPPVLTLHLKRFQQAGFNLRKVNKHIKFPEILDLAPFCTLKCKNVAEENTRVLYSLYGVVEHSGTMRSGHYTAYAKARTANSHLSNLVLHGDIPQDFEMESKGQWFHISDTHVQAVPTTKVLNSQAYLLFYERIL
smiles,measurement,setting,value
O=C(CCl)NC1CCOc2ccccc21 (stereo not given),log2 ratio of Biotin-Ahx-Ub-VS probe labelling,[1],-0.325
same,log2 ratio of Biotin-Ahx-Ub-VS probe labelling,[2],-0.918
same,log2 ratio of Biotin-Ahx-Ub-VS probe labelling,[3],-1.01 (active)
same,log2 ratio of Biotin-Ahx-Ub-VS probe labelling,[4],-1.23 (active)
same,log2 ratio of Biotin-Ahx-Ub-VS probe labelling,[5],-1.6 (active)
